Reference: PubChem BioAssay AID2733 (National Center for Advancing Translational Sciences (NCATS), 2010)
Results filed as inconclusive are left out. The source made the active and inactive calls. The call rests on the fitted dose curve; in most records, active means well fitted inhibition curve with a large enough effect; inconclusive means small, poorly fitted or top-dose-only effect; inactive means flat fitted curve, though single readings scatter.

Assay: High Content Assay for Compounds that inhibit the Assembly of the Perinucleolar Compartment: PC3M Cytotoxicity
Conditions: PC3M cells, ATPLite luminescence viability, 24 h; series mostly up to 46.1 µM
Text: High Content Assay for Compounds that inhibit the Assembly of the Perinucleolar Compartment
NIH Chemical Genomics Center [NCGC]
NIH Molecular Libraries Probe Centers Network [MLPCN]
Assay Submitter (PI): Sui Huang, Northwestern University, Feinberg School of Medicine, Cell and Molecular Biology, Chicago, Illinois.
The perinucleolar compartment (PNC) is a non-membrane-bound nuclear subdomain that is associated with but structurally distinct from the nucleolus. The PNC is a heritable trait, in which the number of PNCs per cell in daughter cells often mimics that of their mother cells. The PNC is heterogeneous in shape, is stable through interphase, disassembles during mitosis, and reassembles in early G1. The PNC is concentrated with newly synthesized RNA polymerase III (pol III) RNAs (MRP RNA, RNAse P H1 RNA, hY RNAs[hY1, 2, 5], Alu RNA, and SRP [7SL] RNA) and RNA binding proteins (nucleolin, PTB, CUG-BP, KSRP, Raver1, Raver2, and Rod).
Extensive in vitro studies have shown that the PNC is unique to tumor cells and preferentially forms in tumor cells derived from solid tissues. Examination of cancer cell lines from various origins and malignant capacities has shown that PNC prevalence correlates with the malignancy of tumors and has the potential to be developed as a pan-cancer prognostic marker.
Although the PNC is associated with a DNA locus and a handful of components have been identified, much remains to be investigated regarding the structure and function of the PNC and its mechanistic link to cancer. We have previously shown that PNC prevalence reduction is a valid strategy to identify compounds that can be used to study the structure and function of the PNC. It is necessary, however, to create a screening platform that is able to test a large number of compounds in an automated fashion. Here we report the development and robustness of an automated whole-cell phenotypic image-based screening assay that is capable of identifying such compounds.
We conducted a followup assay to measure the effect of the lead candidates on cell health by measuring ATP levels (ATPLite). The highly metastatic PC3M-GFP reporter cell line was used in this study.
1. Cells at a density of 75-90% confluency in T175 flasks were harvested using 7 ml TrypLE Express cell dissociation reagent. After dissociation (5 minutes room temperature incubation) 10 ml of complete media was added to the TrypLE/cell suspension. The liquid was transferred to a 50 ml Conical tube and cells were pelleted at 1000 RPM for 5 min. Supernatant was removed and cells were resuspended to a final density of 150-200 cells/ul in complete media.
2. Cells were plated in 5 ul volume (2000 cells/well) into 1536 well White solid bottom plates and allowed to recover and adhere at 37 C in a humidified 5% CO2 incubator for 4 hours.
3. After 4 hour incubation, compound libraries (23 nl of 12.5 uM in columns 5-48) were transferred to the plates in duplicate using a 1536 well pintool. Camptothecin positive control (59 uM final) was added to column 2 and 1:3 dilutions of camptothecin was added to column 3. DMSO negative controls were present in columns 1 and 4.
4. After a 24 hour incubation in the 37 C incubator, all wells were treated with 3 ul of ATPLite reagent using a multidrop combi dispenser (ThermoFisher). Bubbles that formed during dispensing were removed by spinning the plates for 1 minutre at 1500 RPM on a table top centrifuge.
5. Luminescencent signal was detected on a Viewlux CCD based imager (PerkinElmer) with a clear filter and a 30 second integration time.
The PC3M cell line stably expressing the PTB-GFP was provided by Sui Huang of Northwestern University. The media and cell culture reagents were purchased from Invitrogen (Carlsbad, CA), ATPLite came from PerkinElmer.

Q: Which Potency does the source give for `Cc1ccc(-n2cc(-c3ccccc3)c3c(NN4CCOCC4)ncnc32)cc1` here?
A: inactive

Q: For `CCOC(=O)CSc1nc2c(sc3ccc([N+](=O)[O-])cc32)c(=O)n1Cc1ccco1`, which Potency is on record?
A: inactive

Q: For `COC(=O)C1=C(C)N(c2ccc(Br)cc2)C(=O)/C1=C\c1ccco1`, which Potency is on record?
A: inactive

Q: With `COc1ccc(-c2cc(C#N)nc(N3CCN(C)CC3)n2)cc1` as the molecule, how does the Potency read?
A: inactive

Q: With `O=C(N/N=C/c1cc(Cl)ccc1O)C(=O)Nc1ccccc1OC(F)(F)C(F)F` as the molecule, how does the Potency read?
A: 14.1 µM (active)

Q: Which Potency does the source give for `Cc1cc(C(=O)Cn2nnc3ccccc3c2=O)c(C)n1-c1ccccc1F` here?
A: 7.94 µM (active)

Q: With `COc1ccc(-c2nc(NC(=O)c3n[nH]c(=O)c4ccccc34)sc2C)cc1` as the molecule, how does the Potency read?
A: 7.08 µM (active)

Q: Which Potency does the source give for `CN1c2ccccc2C(C)(C)C12CC(c1ccc(Cl)c(S(=O)(=O)N3CCCC3)c1)=NO2` (stereo not given) here?
A: 3.98 µM (active)

Q: With `O=C(NCc1ccco1)C1CCN(Cc2ccc(F)cc2)CC1` as the molecule, how does the Potency read?
A: inactive

Q: For `CCCCN(C(=O)Nc1ccc(Cl)cc1)C1CCN(C(C)=O)CC1`, which Potency is on record?
A: inactive

Q: For `COc1ccccc1NC1=C(N2CCCCC2)C(=O)c2ccccc2C1=O`, which Potency is on record?
A: 7.94 µM (active)

Q: For `CNC1=C(N(C(C)=O)c2ccc(Br)cc2)C(=O)c2ccccc2C1=O`, which Potency is on record?
A: 8.91 µM (active)

Q: With `O=S(=O)(Nc1cc(Sc2cccc3cccnc23)c(O)c2ccccc12)c1ccc(F)cc1` as the molecule, how does the Potency read?
A: 15.8 µM (active)

Q: Which Potency does the source give for `Cc1cc[n+](C2=C([O-])c3ccccc3C(=O)/C2=N\S(=O)(=O)c2cccs2)cc1C` here?
A: 25.1 µM (active)

Q: Which Potency does the source give for `CCN(CC)c1ccc(N=Cc2ccccc2[N+](=O)[O-])cc1` here?
A: inactive

Q: For `CCc1ccc(S(=O)(=O)/N=C2/C=C(Sc3ncn[nH]3)C(=O)c3ccccc32)cc1`, which Potency is on record?
A: 35.5 µM (active)

Q: With `CC(=O)Nc1cccc(Oc2ncnc3scc(-c4ccc(C)cc4)c23)c1` as the molecule, how does the Potency read?
A: inactive

Q: Which Potency does the source give for `C=CCN=c1scc(-c2ccccc2)n1/N=C/c1ccccn1` here?
A: 14.1 µM (active)

Q: Which Potency does the source give for `O=C(COC(=O)Cc1ccsc1)NCC1CCCCC1` here?
A: inactive

Q: Which Potency does the source give for `O=C(Nc1cccnc1)c1cccs1` here?
A: inactive

Q: For `O=[N+]([O-])c1cc(/C=N/Nc2nc3ccccc3[nH]2)c(O)cc1O`, which Potency is on record?
A: 7.94 µM (active)

Q: With `CC(=O)N(C)C1=C(N2CCOCC2)C(=O)c2ccccc2C1=O` as the molecule, how does the Potency read?
A: 15.8 µM (active)

Q: For `O=C(N/N=C\c1ccc([N+](=O)[O-])s1)c1cncc(Br)c1`, which Potency is on record?
A: 25.1 µM (active)

Q: For `Nc1cccc(-c2nc3ccc(N)cc3s2)c1`, which Potency is on record?
A: 25.1 µM (active)

Q: With `COc1ccc(CN2CCC(C(=O)NCCc3ccc(OC)c(OC)c3)CC2)c(OC)c1` as the molecule, how does the Potency read?
A: inactive

Q: Which Potency does the source give for `Cc1ccc(NC(=S)NCCc2ccc(S(N)(=O)=O)cc2)cc1C` here?
A: inactive

Q: Which Potency does the source give for `CCCNC1=C(N(C(C)=O)c2cccc(F)c2)C(=O)c2ccccc2C1=O` here?
A: 11.2 µM (active)

Q: Which Potency does the source give for `O=C(N/N=C/c1ccccc1O)c1cccc(C(F)(F)F)c1` here?
A: 10 µM (active)

Q: With `O=C(Nc1ccc(NC(=O)C2CC2)cn1)c1ccccc1Cl` as the molecule, how does the Potency read?
A: 28.2 µM (active)

Q: For `C=CCNC(=S)N/N=C(\C)c1ccccn1`, which Potency is on record?
A: 6.31 µM (active)

Q: With `O=C(N/N=C/c1cc2c3c(c1O)CCCN3CCC2)c1ccccc1O` as the molecule, how does the Potency read?
A: 3.16 µM (active)

Q: With `COc1cc(C(=O)Oc2ccccc2/C=N/NC(=O)c2ccc(Cl)cc2)cc(OC)c1OC` as the molecule, how does the Potency read?
A: 11.2 µM (active)

Q: Which Potency does the source give for `CCOC(=O)NC1(Nc2ccc(C)cc2)Oc2ccccc2O1` here?
A: inactive

Q: For `CSc1nc(-c2ccc(C)cc2)nc(C(Cl)Cl)n1`, which Potency is on record?
A: 31.6 µM (active)

Q: With `O=C1C(=O)c2ccc(-c3ccccc3)cc2-c2ccccc21` as the molecule, how does the Potency read?
A: 15.8 µM (active)

Q: For `CN(C)c1ccc(N=Nc2ccccc2C(=O)OCC(=O)NC2CCCC2)cc1`, which Potency is on record?
A: inactive

Q: With `COC(=O)c1ccc(CSc2ccccc2C)o1` as the molecule, how does the Potency read?
A: inactive

Q: With `O=C(N/N=C/c1c(O)ccc2ccccc12)c1cccc(C(F)(F)F)c1` as the molecule, how does the Potency read?
A: 8.91 µM (active)

Q: Which Potency does the source give for `Nc1ccc2c(c1)C(=O)C(=O)c1ccccc1-2` here?
A: 22.4 µM (active)

Q: With `COc1ccc(-c2csc(NC(=O)c3ccc(OCC(=O)N4CCOCC4)c(OC)c3)n2)cc1` as the molecule, how does the Potency read?
A: inactive
